This is an account of results in PubChem BioAssay AID425 (Sanford-Burnham Center for Chemical Genomics, 2006).

Several values for one entry are separate records, joined by “and”; a condition that tells them apart may be missing. Equal values may be shown once. Among all 110,000 compounds or so, about 190 (0.17%) were called active. Rule as the data show it: active = inhibition above about 50%; inactive = the rest. The sample as a whole holds a higher share of actives than the screen did. Measured potencies and affinities stand elsewhere. More than one record can exist for a structure, and the calls need not agree.

For this experiment, the target named is Dual specificity protein phosphatase 6 (Rattus norvegicus) (UniProt Q64346). Kind of experiment: inhibition of rat DUSP6 enzyme activity – biochemical, in vitro, primary screen (AID 425).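 Also: plate controls were vehicle for no effect and reference inhibitor for full effect.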 The conditions noted are these: recombinant MKP-3 phosphatase activity, fluorescence; at 20 µM; stronger effect = higher value.
Sequence of Dual specificity protein phosphatase 6 (Rattus norvegicus) (Q64346 whole entry, looked up): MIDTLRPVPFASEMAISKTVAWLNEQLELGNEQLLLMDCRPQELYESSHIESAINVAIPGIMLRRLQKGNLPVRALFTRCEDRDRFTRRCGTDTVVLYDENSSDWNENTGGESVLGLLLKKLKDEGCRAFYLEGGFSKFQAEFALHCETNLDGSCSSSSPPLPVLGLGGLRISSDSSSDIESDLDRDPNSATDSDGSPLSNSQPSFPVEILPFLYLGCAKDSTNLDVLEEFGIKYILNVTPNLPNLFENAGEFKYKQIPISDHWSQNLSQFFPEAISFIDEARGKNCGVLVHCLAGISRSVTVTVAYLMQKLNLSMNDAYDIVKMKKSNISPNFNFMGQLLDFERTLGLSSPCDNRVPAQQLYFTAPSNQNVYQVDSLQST
As to `CN1CCN(/N=C/c2ccc([N+](=O)[O-])s2)CC1`, the inhibition was 2.9% (inactive). The figure for `Cc1ccc2c(c1)c1nc3ccccc3nc1n2CCN1CCOCC1` is 1.9% (inactive). Take `O=C(CCNS(=O)(=O)c1ccccc1[N+](=O)[O-])Nc1ccc(I)cc1`: the inhibition was 2% (inactive). Consider `CC(=O)c1ccc(NC(=O)c2ccc(-c3ccc(Br)cc3)o2)cc1`, for which the inhibition was 10.6% (inactive). With `CCOc1ccccc1NC(=O)c1c(NC(=O)c2cccc(F)c2)sc2c1CCC(C)C2` (stereo not drawn), the inhibition was 3.6% (inactive). As for `c1ccc(-c2nc(C3COc4ccccc4O3)cs2)cc1` (stereo not drawn), the inhibition is -4.2% (inactive).

As to `Nc1ccc(S(=O)(=O)O)c2cccc(O)c12`, the inhibition was 29.8% (inactive) and 64.8% (active). Consider `O=[N+]([O-])c1cccc(S(=O)(=O)/N=C(/Nc2ccccc2)c2ccccc2)c1`, for which the inhibition is 0.1% (inactive).

`COCCOC(=O)C1=C(C)NC(=O)CC1c1cccc(Cl)c1` (stereo not drawn): the inhibition was 3.6% (inactive). On to `COc1ccc2c(c1)C1C=CCC1C(C(=O)O)N2` (stereo not drawn), for which the inhibition is 23.5% (inactive).

Turning to `C=CCN1C(=O)/C(=C\c2cc3c(cc2Br)OCO3)SC1=S`, the inhibition was 0.3% (inactive). `CCN1C(=O)NC(c2cccnc2)C(C(=O)OC)=C1C` (stereo not drawn): the inhibition was -5.5% (inactive). For `CCc1c(C)c2ccc(OCc3ccccc3)c(C)c2oc1=O`, the inhibition is 3.5% (inactive). `CCn1cc(C(=O)NC2CCC(C)CC2)c(=O)c2cc(S(=O)(=O)N3CCCCC3)ccc21` (stereo not drawn): the inhibition is 56.1% (active). The figure for `COC(=O)c1ccc(-c2ccc(/C=N\Nc3ccc([N+](=O)[O-])cn3)o2)cc1` is 5.2% (inactive); for `Cc1ccc(S(=O)(=O)/N=C2/C=C(S(=O)(=O)c3ccc(C)cc3)C(=O)c3ccccc32)cc1` it is 20.6% (inactive).

Turning to `COC(=O)c1c2nc3ccccc3sc-2cc(=O)c1N`, the inhibition is 122% (active). The figure for `Cn1c(O)c(/C=C2/C=CC=N2)c(=O)n(-c2ccccc2)c1=S` is 95.6% (active); for `COc1cc(/C=N/NC(=O)c2cccc([N+](=O)[O-])c2)cc(I)c1O` it is -0.4% (inactive); for `O=C(c1ccc(N2CCN(C(=O)c3ccccc3F)CC2)cc1)c1cccc(F)c1` it is 4.1% (inactive).

Consider `Cc1onc(-c2ccccc2)c1C(=O)NCCNc1c(Cl)cccc1[N+](=O)[O-]`, for which the inhibition is 3.9% (inactive).

On to `CC(C)[C@H](NC(=O)Nc1ccc2c(c1)OCCO2)C(=O)O`, for which the inhibition is -0.5% (inactive). The value for `CCCOc1ccc(C(=O)Nc2ccc(C)cc2[N+](=O)[O-])cc1` was 2.7% (inactive); that for `Oc1c(Br)cc(Br)cc1/C=N/c1ncn[nH]1` was 5.8% (inactive). The figure for `Cc1cc(NC(=O)c2nn3c(c2Cl)NC(c2ccc(Br)cc2)CC3C(F)(F)F)no1` (stereo not drawn) is -0.7% (inactive).

As for `COc1ccc(/C=C2\C=C(c3ccc(Br)cc3)OC2=O)cc1[N+](=O)[O-]`, the inhibition was 5.6% (inactive). The value for `Cc1ccccc1NC(=O)C(C)NC(=O)C12CC3CC(CC(C3)C1)C2` (stereo not drawn) was 1.2% (inactive); that for `O=C(NCC1CCCO1)c1cc2nc(-c3ccc([N+](=O)[O-])cc3)cc(C(F)(F)F)n2n1` (stereo not drawn) was 95.8% (active); that for `NC(=O)C1(N2CCCCC2)CCN(CC(=O)Nc2ccc(Oc3ccccc3)cc2)CC1` was -17% (inactive). The figure for `CCN1C(=O)N(COC(C)=O)C2C1N(COC(C)=O)C(=O)N2CC` (stereo not drawn) is 3.5% (inactive). For `Oc1c(Br)ccc(Cl)c1C=Nc1cccc2nsnc12`, the inhibition is 117% (active). `C/C(O)=C\C(N)=N/c1nc(C)cc(C)n1`: the inhibition is 2.7% (inactive). The value for `CCc1nnc(NC(=O)C2CC(=O)N(c3ccc(C)cc3)C2)s1` (stereo not drawn) was -9.9% (inactive). As for `CCCCOC(=O)c1c(NC(=O)C2C3CCC(C3)C2C(=O)O)sc2c1CCCC2` (stereo not drawn), the inhibition is 0% (inactive). Take `COc1ccccc1C=C1C(=O)NC(=S)N(c2ccccc2F)C1=O`: the inhibition was 3% (inactive). The value for `COc1ccc(Cn2c3nc4ccccc4nc3c3c(=O)n(Cc4ccco4)cnc32)cc1` was 2.5% (inactive). The figure for `CCOC(=O)c1ccc2c(c1)C1C=CCC1C(c1ccc(Cl)cc1Cl)N2` (stereo not drawn) is 3.3% (inactive). For the compound `C=CCN1C(=O)NC(=O)/C(=C\c2ccc(OCc3ccc(Cl)cc3)c(OC)c2)C1=O`, the inhibition is 5.1% (inactive). The figure for `Cc1ccc(-c2[nH]n3c(=O)cc(-c4ccc([N+](=O)[O-])cc4)nc3c2C)cc1` is -3.9% (inactive); for `N#Cc1c(N2CCCCC2)nc(N2CCCCC2)c2c1CCN(Cc1ccccc1)C2` it is 3.8% (inactive); for `Cc1ccc(N2CC(C(=O)Nc3ccc(N(C)C)cc3)CC2=O)cc1` (stereo not drawn) it is 2.6% (inactive).

Take `CCOc1ccc2nc(SC3CC(=O)N(c4ccccc4C)C3=O)sc2c1` (stereo not drawn): the inhibition is 0.7% (inactive). For `CCOC(=O)Cn1nc(-c2ccccc2)nc1-c1ccccc1`, the inhibition is -8% (inactive). The figure for `NC(=O)C1CCN(C(=O)CN2CCCc3ccccc32)CC1` is 1.6% (inactive); for `COc1ccc(/C=N/NC(=O)c2cccc([N+](=O)[O-])c2)cc1Br` it is -2.3% (inactive); for `O=C1NC(=O)/C(=C/c2ccc(-c3ccc(O)c(C(=O)O)c3)o2)S1` it is 105% (active).

`C=CCOc1ccc(/C=C2\C(=O)NC(C)=C2C(=O)OC)cc1OC`: the inhibition is 3% (inactive). The value for `O=C(O)c1ccc(NC2=C(N3CCCCC3)C(=O)c3ccccc3C2=O)cc1` was 1.7% (inactive). The figure for `Cc1cc(N2C(=O)NC(=O)/C(=C\c3ccc([N+](=O)[O-])o3)C2=O)ccc1Br` is 65.5% (active); for `Cc1ccc(S(=O)(=O)/N=C2/C=C(Cl)C(=O)c3ccccc32)cc1` it is 52.7% (active); for `Oc1cccc(C=Nc2ccccc2)c1O` it is 120% (active).

Take `CC1=CC(=O)C=C/C1=N/OC1=C(O/N=C2/C=CC(=O)C=C2C)C(=O)c2ccccc2C1=O`: the inhibition is 66% (active). The value for `O=C1c2ccccc2-c2onc3c(Br)cc(O)c1c23` was 87.7% (active); that for `O=C1C(Cl)=CC(=NS(=O)(=O)c2ccc(Cl)cc2)c2ccccc21` was 95.7% (active). In the case of `CCOc1cccc(/C=N\NC(=O)Cc2cccn2C)c1O`, the inhibition is 2.2% (inactive). Regarding `C=CCN1C(=O)/C(=C\c2ccc([N+](=O)[O-])o2)C(=O)NC1=S`, the inhibition was 95.8% (active). The value for `CCn1c(N)nc2c1c(=O)n(C)c(=O)n2C` was -1.5% (inactive); that for `Cc1ccn2c(-c3csc(Nc4cccc(O)c4)n3)c(C)nc2c1` was 2.7% (inactive); that for `CC(C)OC1=C(Cl)C(=O)c2ccccc2C1=O` was 5.3% (inactive). The figure for `O=C(O)COc1ccc2c(=O)c(-c3ccc(Cl)cc3)coc2c1` is 2% (inactive); for `O=C(c1ccc([N+](=O)[O-])cc1)N1CCN(Cc2ccccn2)CC1` it is 1.2% (inactive); for `O=C(Nc1ccc(Cl)c(Cl)c1)Nc1nnc(-c2ccccc2)s1` it is -2.8% (inactive). The figure for `O=C(Nc1ccc(Br)cc1)N1CCCCCCC1` is -0.5% (inactive).

With `CCOc1ccc(N(CC(=O)NCc2ccc(Cl)cc2)S(=O)(=O)c2ccc(Br)cc2)cc1`, the inhibition is 54.4% (active). For the compound `O=C(CSc1ccccn1)N/N=C\c1c[nH]c2ccccc12`, the inhibition was -0.6% (inactive). In the case of `O=C(CCCN1CCC(c2ccccc2)C1)c1ccc2c(c1)OCCO2` (stereo not drawn), the inhibition was -3.4% (inactive). The value for `N#Cc1c(N)nc(SCC(=O)c2ccccc2)c(C#N)c1-c1ccc(Cl)cc1` was 6.2% (inactive); that for `CCOC(=O)CSc1nnc(Cn2nnc(-c3ccccc3)n2)n1C` was 0.9% (inactive); that for `C=CCN1C(=O)/C(=C\c2ccc(-c3ccc([N+](=O)[O-])cc3)o2)C(=O)NC1=S` was 25.4% (inactive). The value for `CCOc1ccccc1C=Nc1ccc(O)cc1` was 116% (active); that for `Cc1nc(=O)c(-c2ccccc2)c(C)n1-c1ccc(O)c(C(=O)O)c1` was -7.4% (inactive).

In the case of `O=C(COc1ccc(=O)n(-c2ccccc2)n1)Nc1ccccc1`, the inhibition is 1.2% (inactive). The figure for `Cc1ccc(OCC(=O)N/N=C\c2ccc(-c3ccc([N+](=O)[O-])cc3)o2)cc1` is -0.5% (inactive); for `CCOc1cc(C(=O)Nc2ccc(OCc3ccccc3)cc2)cc(OCC)c1OCC` it is 7% (inactive); for `Cc1ccc2c(c1)C1C=CCC1C(c1ccc([N+](=O)[O-])cc1)N2` (stereo not drawn) it is 3.4% (inactive). The figure for `CCCc1nc(SCC(=O)c2ccc(OC)cc2)c2c(=O)n(C)c(=O)n(C)c2n1` is -2.4% (inactive); for `COc1ccc(S(=O)(=O)Nc2cc(C)c(O)c(S(=O)(=O)c3ccccc3)c2)cc1` it is -2.6% (inactive). As to `O=C1N=c2ccccc2=C1c1sc(=O)n(-c2ccc(O)cc2)c1O`, the inhibition is 0.6% (inactive).

Regarding `COc1cccc(-c2cc(C(=O)Nc3c(C)nn(Cc4ccccc4)c3C)no2)c1`, the inhibition is 0.1% (inactive). In the case of `O=C(O)c1ccc(-n2c(=O)c3ccccc3c3ccccc3c2=O)cc1`, the inhibition is 1.5% (inactive). The value for `CC(c1nc2ccccc2n1C)C(O)c1ccccc1` (stereo not drawn) was -0.3% (inactive). Take `O=C1/C(=C/c2cc3c(cc2[N+](=O)[O-])OCO3)Sc2ccccc21`: the inhibition was -0.9% (inactive). On to `CCC(C)(C)NC(=O)C1CCN(c2nc(C)cc(C)n2)CC1`, for which the inhibition is -18.2% (inactive). The figure for `O=C(NCC1CCCO1)c1cc2nc(-c3ccc(F)cc3)cc(C(F)(F)F)n2n1` (stereo not drawn) is 2.8% (inactive); for `CC(C)(C)C1=CC(=O)C=C(C(C)(C)C)C1=O` it is 6.8% (inactive). As to `O=C(O)C1Nc2ccc3ccccc3c2C2C=CCC12` (stereo not drawn), the inhibition was 91.5% (active). The figure for `CCOc1ccc2nc(Nc3nc(C)c(C)c(=O)[nH]3)nc(C)c2c1` is 1.2% (inactive); for `COc1ccc(C2C(C(=O)OC(C)C)=C(C)N=c3s/c(=C/c4c[nH]c5ccccc45)c(=O)n32)cc1` (stereo not drawn) it is 3.4% (inactive). The figure for `O=C(CCCn1c(=O)c2sccc2n(Cc2ccc(F)cc2)c1=O)NCc1ccco1` is -8.3% (inactive); for `C/C(=N\NS(=O)(=O)c1ccc(C)cc1)C(C)(C)CC(=O)O` it is 0.4% (inactive). Take `Cc1ccccc1N(CC(=O)N1CCc2ccccc2C1)S(C)(=O)=O`: the inhibition was 2.4% (inactive).

Take `CC1CCN(CCCNC(=O)c2cn(C)c3ccc(S(=O)(=O)N4CCCC4)cc3c2=O)CC1`: the inhibition is -3% (inactive). Consider `CC(=O)NN1C(=O)/C(=C\c2ccc(O)c([N+](=O)[O-])c2)SC1=S`, for which the inhibition is 1.4% (inactive). The figure for `COc1ccc(NC(=O)C2CCC(C)(C(=O)O)C2(C)C)cc1` (stereo not drawn) is -6.7% (inactive). The value for `CCCC(=O)OCC(=O)Nc1cc(C(C)(C)C)nn1-c1ccccc1` was -0.4% (inactive); that for `Cc1ccc(C)n1-c1ccc(Br)cc1C(=O)O` was 0.2% (inactive); that for `O=C1c2ccccc2-c2onc3ccc(Cl)c1c23` was 13.1% (inactive). The value for `CCn1c(=O)cc(SCC(=O)Nc2ccc3c(c2)OCCO3)c2ccccc21` was 2.8% (inactive).

One may read the inhibition as the change of the read-out against control, counted positive when it falls.
